According to PubChem BioAssay (NCATS):
Results filed as inconclusive are left out. Unless noted, calls come from the whole dose curve; as a rule, active = well fitted curve in either direction with a large enough effect (not every such curve was filed as active); inconclusive = small, poorly fitted or top-dose-only effect, or another doubt; inactive = flat fitted curve, though single readings scatter.

Tests used:
[1] = AP1 Signaling Pathway (AID 357); conditions: ME-180 AP-1-bla reporter, EGF-induced, beta-lactamase ratio, 5 h; at 17.2 µM (top of the series) unless noted; note: % is set by controls: 0 for no effect and ±100 for the full control effect
How it was run: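 Modulation of EGF-driven AP-1 transcription was assessed with a beta-lactamase reporter in ME-180 cells. Compound and EC50 EGF were co-incubated 5 hours at 37 °C before 2.5-hour CCF4 loading at room temperature and dual-emission reading.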

[2] = NFAT Signaling Pathway (AID 444); conditions: Jurkat NFAT-bla M1, carbachol, beta-lactamase ratio, 5 h; at 17.2 µM (top of the series) unless noted;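 note: carbachol stimulus at about its EC50 of 1 µM final; % is set by controls: 0 for no effect and ±100 for the full control effect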
How it was run: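 Read-out: CCF4 FRET ratio (460 nm/530 nm) after 1 h RT dye loading, used for %activity and AC50 from titration series. Cells: Jurkat NFAT-β-lactamase/M1 line, treated with compound plus 1 uM carbachol for 5 h, 37 °C.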

[3] = Stat Signaling Pathway (AID 446); conditions: ME-180 (cervical carcinoma) SIE beta-lactamase reporter, IL-6 stimulated, 5 h; at 17.2 µM (top of the series) unless noted;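 note: ME-180 cervical cancer cells given 40 pM IL-6 alongside compound; SIE-controlled beta-lactamase reporter measured as 460/530 nm FRET emission ratio; % is set by controls: 0 for no effect and ±100 for the full control effect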
How it was run: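 Compound effects on IL-6-induced STAT reporter activity were measured in ME-180 cells. After overnight culture, cells were co-treated with 40 pM IL-6 for 5 hrs before beta-lactamase substrate loading at room temperature.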

[4] = molecular target: Glucocorticoid receptor (Homo sapiens) (UniProt P04150); assay: GR-GFP Redistribution (AID 450;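 active = compounds whose dose series gives a full or clear partial fitted curve of increased nuclear translocation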; note: potency is the fitted concentration of half-maximal effect)
Sequence of Glucocorticoid receptor (Homo sapiens) (P04150 whole entry, looked up): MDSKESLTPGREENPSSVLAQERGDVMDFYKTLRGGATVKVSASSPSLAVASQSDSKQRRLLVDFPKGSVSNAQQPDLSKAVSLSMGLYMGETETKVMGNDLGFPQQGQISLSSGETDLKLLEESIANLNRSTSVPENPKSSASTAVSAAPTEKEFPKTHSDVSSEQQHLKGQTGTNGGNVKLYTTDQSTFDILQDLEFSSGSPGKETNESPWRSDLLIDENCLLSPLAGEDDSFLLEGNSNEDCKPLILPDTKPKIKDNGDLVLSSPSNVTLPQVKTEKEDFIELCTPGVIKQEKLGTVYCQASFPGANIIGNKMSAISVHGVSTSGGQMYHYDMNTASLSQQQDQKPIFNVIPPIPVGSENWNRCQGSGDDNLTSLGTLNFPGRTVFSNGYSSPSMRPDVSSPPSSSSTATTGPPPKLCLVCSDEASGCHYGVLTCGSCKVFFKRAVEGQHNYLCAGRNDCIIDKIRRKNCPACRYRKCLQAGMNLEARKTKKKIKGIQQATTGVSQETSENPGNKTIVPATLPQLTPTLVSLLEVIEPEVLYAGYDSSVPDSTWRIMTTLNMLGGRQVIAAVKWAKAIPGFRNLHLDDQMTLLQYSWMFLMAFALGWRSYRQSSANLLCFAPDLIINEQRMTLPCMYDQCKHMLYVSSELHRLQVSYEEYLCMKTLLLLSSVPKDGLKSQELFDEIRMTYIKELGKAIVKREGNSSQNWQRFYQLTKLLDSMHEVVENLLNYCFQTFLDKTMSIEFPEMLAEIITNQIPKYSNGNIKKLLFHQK

CCC(C)Nc1nc(OC)nc(N(C)C#N)n1 (stereo not given)
inactive: activity change, negative = inhibition [1] 12.2% | activity change, negative = inhibition [2] 12.5% | activity, negative = inhibition [3] -0.957% | Potency [4] > 20.6 µM

O=C1C(=O)N(CCN2CCOCC2)C(c2ccccn2)/C1=C(/O)c1ccccc1 (stereo not given)
inactive: activity change, negative = inhibition [1] -4.12% | activity change, negative = inhibition [2] 3.29% | activity, negative = inhibition [3] -1.75% | Potency [4] > 20.6 µM

O=C(Oc1cccnc1)c1ccco1
inactive: activity change, negative = inhibition [1] 7.51% | activity change, negative = inhibition [2] 5.81% | activity, negative = inhibition [3] 8.88% | Potency [4] > 20.6 µM

COc1ccc(OC)c(C2/C(=C(\O)c3ccc4c(c3)OCCO4)C(=O)C(=O)N2CCCN(C)C)c1 (stereo not given)
inactive: activity change, negative = inhibition [1] 4.27% | activity change, negative = inhibition [2] 12.2% | activity, negative = inhibition [3] -7.15% | Potency [4] > 20.6 µM

Cc1ccc(N(CN2C(=O)C3CC=CCC3C2=O)C(=O)c2ccco2)cc1Cl (stereo not given)
inactive: activity change, negative = inhibition [1] -4.76% | activity change, negative = inhibition [2] 9.09% | activity, negative = inhibition [3] -11% | Potency [4] > 20.6 µM

CCOC(=O)CSc1nc2sc3c(c2c(=O)[nH]1)CC(C)(C)OC3
inactive: activity change, negative = inhibition [1] 6.27% | activity change, negative = inhibition [2] 6.58% | activity, negative = inhibition [3] 4.32% | Potency [4] > 20.6 µM

Cn1c(=O)c2c(nc(NCc3ccco3)n2CCc2ccccc2)n(C)c1=O
inactive: activity change, negative = inhibition [1] -0.525% | activity change, negative = inhibition [2] -24% | activity, negative = inhibition [3] -5.04% | Potency [4] > 20.6 µM

Nc1[nH]nc2nc(NCc3ccccc3)c3c(c12)CCN(Cc1ccccc1)C3
inactive: activity change, negative = inhibition [1] -11.4% | activity change, negative = inhibition [2] 0.244% | activity, negative = inhibition [3] 6.86% | Potency [4] > 20.6 µM

N/C(=N\S(=O)(=O)c1ccc(Cl)s1)c1ccccc1
inactive: activity change, negative = inhibition [1] -2.33% | activity change, negative = inhibition [2] -13.4% | activity, negative = inhibition [3] -9.11% | Potency [4] > 20.6 µM

Cc1nc(Nc2ncc3c(n2)CCCC3=O)nc2ccccc12
inactive: activity change, negative = inhibition [1] 16.8% | activity change, negative = inhibition [2] 19.8% | activity, negative = inhibition [3] 0.527% | Potency [4] > 20.6 µM

Cn1c(Cn2cnc3ccccc32)nc2ccccc21
inactive: activity change, negative = inhibition [1] -1.15% | activity change, negative = inhibition [2] 3.95% | activity, negative = inhibition [3] -2% | Potency [4] > 20.6 µM

C=CCn1c(-c2ccc(OC)c(OC)c2)n[nH]c1=S
inactive: activity change, negative = inhibition [1] 1.93% | activity change, negative = inhibition [2] 9.3% | activity, negative = inhibition [3] -10.7% | Potency [4] > 20.6 µM

CC(NC(=O)Nc1nccs1)(C(F)(F)F)C(F)(F)F
inactive: activity change, negative = inhibition [1] 4.62% | activity change, negative = inhibition [2] 15.9% | activity, negative = inhibition [3] 5.57% | Potency [4] > 20.6 µM

Cc1c(CCC#N)c(N2CCCCC2)n2c(nc3ccccc32)c1C#N
inactive: activity change, negative = inhibition [1] -4.98% | activity change, negative = inhibition [2] -11.4% | activity, negative = inhibition [3] 10.9% | Potency [4] > 20.6 µM

COC(=O)CCc1c(C)[nH]c(C(=O)OCc2ccccc2)c1C
inactive: activity change, negative = inhibition [1] -13.9% | activity change, negative = inhibition [2] -4.78% | activity, negative = inhibition [3] 5.36% | Potency [4] > 20.6 µM

CCOC(=O)C1CCCN(c2nc3ccccc3nc2C(C#N)C(=O)OCCOC)C1 (stereo not given)
inactive: activity change, negative = inhibition [1] -28.5% | activity change, negative = inhibition [2] -3.48% | activity, negative = inhibition [3] -2.06% | Potency [4] > 20.6 µM

CC(C)OC(=O)[C@H]1[C@H](c2ccc(Cl)cc2)[C@@](C#N)(C(N)=O)[C@@H]2C=CC(C(N)=O)=CN21
inactive: activity change, negative = inhibition [1] -13.7% | activity change, negative = inhibition [2] -5.51% | activity, negative = inhibition [3] -11.5% | Potency [4] > 20.6 µM

CC1C/C=C/C=C/C=C/C=C/C(O[C@@H]2O[C@H](C)[C@@H](O)[C@H](N)[C@@H]2O)CC2OC(O)(CC(O)CC3OC3/C=C/C(=O)O1)CC(O)C2C(=O)O (stereo not given in full)
inactive: activity change, negative = inhibition [1] 1.3% | activity change, negative = inhibition [2] 0.554% | activity, negative = inhibition [3] 5.83% | Potency [4] > 20.6 µM

CN1CCc2c(C#N)c(N3CCCCC3)nc(N3CCOCC3)c2C1
inactive: activity change, negative = inhibition [1] 1.28% | activity change, negative = inhibition [2] 20.7% | activity, negative = inhibition [3] 10.9% | Potency [4] > 20.6 µM

CC(C)c1[nH]c(=O)c(C#N)c2c1CSC(C)(C)C2
inactive: activity change, negative = inhibition [1] -3.98% | activity change, negative = inhibition [2] -5.85% | activity, negative = inhibition [3] 4.25% | Potency [4] > 20.6 µM

CCCC1Cc2c(sc3nc(SC)nc(N)c23)CO1 (stereo not given)
inactive: activity change, negative = inhibition [1] -3.09% | activity change, negative = inhibition [2] -10.7% | activity, negative = inhibition [3] -1.16% | Potency [4] > 20.6 µM

CCOC(=O)c1[nH]c2cc3c(cc2c1NC(=O)CN1CCC(C)CC1)OCO3
inactive: activity change, negative = inhibition [1] -11.2% | activity change, negative = inhibition [2] 3.83% | activity, negative = inhibition [3] -3.19% | Potency [4] > 20.6 µM

O=C(NCCCn1ccnc1)C(Cc1ccccc1)N1C(=O)c2ccccc2C1=O (stereo not given)
inactive: activity change, negative = inhibition [1] -14.7% | activity change, negative = inhibition [2] 7.45% | activity, negative = inhibition [3] 5.97% | Potency [4] > 20.6 µM

C=CCOc1ccc(/C(O)=C2/C(=O)C(=O)N(CCCN3CCOCC3)C2c2ccc(OC)cc2)cc1 (stereo not given)
inactive: activity change, negative = inhibition [1] -6.96% | activity change, negative = inhibition [2] 8.61% | activity, negative = inhibition [3] -4.29% | Potency [4] > 20.6 µM

COc1ccc(C(=O)N2CCCC(c3ccccc3)C2)cc1 (stereo not given)
inactive: activity change, negative = inhibition [1] -9.81% | activity change, negative = inhibition [2] 18.5% | activity, negative = inhibition [3] 2.57% | Potency [4] > 20.6 µM
